Source: PubChem BioAssay (National Center for Advancing Translational Sciences (NCATS))
This is one part of a sample in which hits are shown more often than they occur.
Marburg entry inh: blocks Marburg virus binding to or entry into cells; Marburg virus pseudotyped entry inhibition, cell reporter; Potency, µM (titrated, usually from 37.8 µM), hits mostly inhibitors; 300,000 tested, 1.8% active; AID 540276; calls by dose curve; tested in HEK293 cells
Shiga toxin inh: Shiga toxin inhibition | inhibition, % at 38.7 µM | 290,000 tested, 9.2% active | Vero cells, Shiga toxin protein synthesis inhibition reporter | AID 2315; in the data active = inhibition mostly above about 28%, no sharp cut-off; inactive = mostly below about 43%
Cycloheximide cs: counter-screen for Shiga toxin inhibitors: cycloheximide protein synthesis inhibition | cell reporter, cycloheximide protein synthesis inhibition counterscreen | max response, % | 300,000 tested, 12% active; in the data active = max response mostly above about 13%, no sharp cut-off; inactive = mostly below about 14%; also: read at 38.3 µM for the half of the compounds with a filed dose
AMA1 RON2 block: AMA1-RON2 (P. falciparum) interaction inhibition. AlphaScreen AMA1-biotinylated RON2 peptide binding. Potency, µM (top dose mostly 58.2 µM), actives largely listed as inhibitors. 360,000 tested, 0.2% active. AID 720542; active = well fitted inhibition curve with a large enough effect; inconclusive = small, poorly fitted or top-dose-only effect; inactive = no such curve, though single readings can be large or run the other way; also: nearly all actives have a fitted effect of over 45% in size
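AMA1 (3D7) with his tag at 25 nM final met compounds first, then biotinylated RON2 peptide at 25 nM; detection used donor plus acceptor beads, 10 µg/mL apiece, read by AlphaScreen after 30 min at room temperature.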
LASV entry inh: blocks Lassa virus binding to or entry into cells | Lassa virus pseudotype entry inhibition, cell reporter | Potency, µM (titrated, usually from 37.9 µM), usual class: inhibitors | 300,000 tested, 1.2% active; calls by dose curve; tested in HEK293 cells; also: nearly all actives have a fitted effect of over 50% in size
Each line names hits and unclear results; the compound was inactive in the other large screens.

CCOc1ccc(Nc2nnc(Cc3ccc(OC)cc3)c(=O)[nH]2)cc1	none
C[C@@H](C(=O)Nc1ccc2c(c1)OCCO2)n1c(=O)[nH]c2ccccc2c1=O	Shiga toxin inh 147, Cycloheximide cs 49 (no result: Marburg entry inh, LASV entry inh)
COc1ccc(CN2CCCC(CO)(Cc3cccc(Cl)c3)C2)cc1OC (stereo not given)	Marburg entry inh inconclusive
Cc1ccc(Cc2nc(-c3cccnc3)no2)cc1	Shiga toxin inh 111, Cycloheximide cs 34
O=C(CSc1nc2ccsc2c(=O)n1Cc1ccc(F)cc1)NCc1ccc(Cl)cc1	none (no result: Marburg entry inh, Shiga toxin inh, Cycloheximide cs, AMA1 RON2 block)
Cc1c(C(=S)Nc2ccccc2)cnn1-c1ccccc1	Cycloheximide cs 35
Clc1ccc(COc2ccccc2-c2ccnc3ncnn23)cc1	Shiga toxin inh 77, Cycloheximide cs 39 (no result: Marburg entry inh, LASV entry inh)
O=C(Cn1c(=O)[nH]c2ccccc2c1=O)Nc1ccc2c(c1)OCO2	none (no result: Marburg entry inh, LASV entry inh)
COc1ccc(OC)c(NC(=O)c2cc(S(=O)(=O)NCc3ccco3)ccc2F)c1	Marburg entry inh inconclusive, Shiga toxin inh 58, Cycloheximide cs 47
C[N+](C)(C)CC1CCCc2ccccc2C1=O (stereo not given)	Marburg entry inh inconclusive, LASV entry inh inconclusive (no result: Shiga toxin inh, Cycloheximide cs)
C[N+](C)(C)CC1CCCC(C[N+](C)(C)C)C1=O (stereo not given)	Marburg entry inh 10µM, LASV entry inh inconclusive (no result: Shiga toxin inh, Cycloheximide cs)
Cc1ccccc1CNC(=O)CCCn1c(=O)c2cccn2c2cccnc21	none (no result: Marburg entry inh, Shiga toxin inh, Cycloheximide cs, AMA1 RON2 block)
O=C(COC(=O)c1ccc(S(=O)(=O)NCc2ccco2)cc1)Nc1ccccc1OC(F)F	Shiga toxin inh 74, Cycloheximide cs 67
OC(CC#CCN1CCCCCC1)(c1ccccc1)C1CCCC1 (stereo not given)	none (no result: Marburg entry inh, LASV entry inh)
O=C(NCc1ccccc1Cl)c1ccc2nc[nH]c2c1	none
CCOc1ccc(/C=N/NS(=O)(=O)c2ccc(C)cc2)cc1OC	none (no result: Marburg entry inh, LASV entry inh)
COc1cc(/C=N/NS(=O)(=O)c2ccc(C)cc2)ccc1OCc1ccc(C(=O)O)cc1	Marburg entry inh inconclusive, Shiga toxin inh 146, Cycloheximide cs 42, LASV entry inh 6.3µM
COC(=O)c1cn(-c2ccccc2)nc1-c1ccccc1	none
Nc1ccc(N=Nc2ccc(N)cc2)cc1	Cycloheximide cs 33 (no result: Marburg entry inh, LASV entry inh)
CC1(c2ccc3ccccc3c2)NC(=O)N(CC(=O)Nc2ncccc2O)C1=O (stereo not given)	none (no result: Marburg entry inh, Shiga toxin inh, Cycloheximide cs, LASV entry inh)
Nc1[nH]c(N=NC(=O)c2ccc(F)cc2)c2ccccc12	Marburg entry inh inconclusive, Shiga toxin inh 121, Cycloheximide cs 91
Cc1[nH]c2nc3ccccc3n2c(=O)c1CCC(C)C	none (no result: Shiga toxin inh)
CCC(C)(C)c1ccc(OCCCC[n+]2ccc(C)cc2)c(C(C)(C)CC)c1	Marburg entry inh 21µM, LASV entry inh inconclusive
COc1cc(/C=N/NS(=O)(=O)c2ccc3ccccc3c2)ccc1OCCN1CCOCC1	Marburg entry inh inconclusive, Cycloheximide cs 18
COc1ccc(Nc2nc(NCc3ccco3)nc(N/N=C/c3ccccc3)n2)cc1	none
Nc1ccc(N=Nc2ccccc2)cc1	Marburg entry inh inconclusive, Shiga toxin inh 69, Cycloheximide cs 41, AMA1 RON2 block inconclusive, LASV entry inh inconclusive
CCN(Cc1cnn(C)c1)C(=O)c1ccc2nc(Cc3cccc(Cl)c3)oc2c1	Marburg entry inh inconclusive
Cc1cc(N(C)C)ccc1N=Nc1ccc(N)cc1	Marburg entry inh inconclusive, AMA1 RON2 block 14µM, LASV entry inh inconclusive (no result: Shiga toxin inh, Cycloheximide cs)
CCn1c(CNC(=O)c2ccccc2Br)nnc1SCC(=O)Nc1nncs1	LASV entry inh inconclusive
Cc1nn(-c2ccccc2)cc1C(=S)Nc1ccccc1	Marburg entry inh inconclusive, Shiga toxin inh 64, Cycloheximide cs 27, LASV entry inh inconclusive
CCOC(=O)[C@]12C[C@@H]3OCCN(C(=O)N[C@@H]1c1ccccc1)[C@@H]32	none (no result: Shiga toxin inh, Cycloheximide cs, AMA1 RON2 block, LASV entry inh)
OC(CCN1CCCCC1)(c1ccccc1)C1CC2C=CC1C2 (stereo not given)	Marburg entry inh 6.5µM, LASV entry inh inconclusive (no result: Shiga toxin inh, Cycloheximide cs, AMA1 RON2 block)
COc1ccc(NC(=O)c2cnn(-c3ccccc3)c2C)c(OC)c1	Marburg entry inh inconclusive
Cc1c(C(=O)Nc2cc(F)cc(F)c2)cnn1-c1ccccc1	Cycloheximide cs 52 (no result: Marburg entry inh, Shiga toxin inh, LASV entry inh)
CCOc1nc(NCCO)nc(Nc2ccccc2F)n1	Cycloheximide cs 17 (no result: Marburg entry inh, LASV entry inh)
COc1ccc(S(=O)(=O)NCc2ccncc2)cc1NC(=O)c1ccccc1	Marburg entry inh inconclusive (no result: Shiga toxin inh, Cycloheximide cs)
C[C@@H](C(=O)Nc1ccc2c(c1)OCO2)n1c(=O)[nH]c2ccccc2c1=O	Shiga toxin inh 29
Cc1c(C(=S)Nc2ccccc2)cnn1-c1ccc([N+](=O)[O-])cc1	Marburg entry inh inconclusive
O=C1c2ccc3c4c(ccc(c24)C(=O)N1c1cccc(O)c1)C(=O)N(c1cccc(O)c1)C3=O	none (no result: LASV entry inh)
COc1ccc2c(c1)CCc1cnc(N)nc1-2	Marburg entry inh inconclusive, Cycloheximide cs 12
COc1ccc(/C=N/NS(=O)(=O)c2ccccc2)cc1OC	none (no result: Marburg entry inh, LASV entry inh)
